Most compounds without a hit are left out; they make up all but 7.8% or so of the library.
MARV entry inh: inhibitors of Marburg virus binding or cell entry | Marburg virus pseudotyped entry inhibition, cell reporter | Potency, µM (top dose mostly 37.8 µM), for the others: at the top dose activity change, negative = inhibition, most hits filed as inhibitors | 300,000 compounds, 1.8% hits | AID 540276; calls by dose curve; tested in HEK293 cells; also: potency is read from the fitted curve at half-maximal effect
VACV Venus inh: vaccinia inhibition (Venus reporter). Vaccinia virus Venus reporter expression, fluorescence. Potency, µM (highest dose often 36.5 µM), for inactives: at the highest dose activity change, negative = inhibition, most hits filed as inhibitors. 330,000 compounds, 0.46% hits; calls by dose curve; tested in A549 cells; also: potency is read from the fitted curve at half-maximal effect; nearly all actives have a fitted effect of over 30% in size
VACV mCherry inh: vaccinia inhibition (mCherry reporter). Vaccinia virus mCherry reporter infection, fluorescence. Potency, µM (highest dose often 36.5 µM), without a hit: at the highest dose activity change, negative = inhibition, hits mostly inhibitors. 310,000 compounds, 0.63% hits. AID 720579; calls by dose curve; tested in A549 cells; also: potency is read from the fitted curve at half-maximal effect; nearly all actives have a fitted effect of over 35% in size
HCV inh: blocks hepatitis C virus. Huh7.5.1 HCVcc-Cre infection, luciferase reporter, 44 h. 340,000 compounds, 3.4% hits. Potency, µM (titrated, usually from 41.8 µM), for inactives: top-dose activity change, negative = inhibition, hits mostly inhibitors. AID 651820; active = well fitted inhibition curve with a large enough effect; inconclusive = small, poorly fitted or top-dose-only effect, or another doubt; inactive = no such curve, though single readings can be large or run the other way; also: potency is read from the fitted curve at half-maximal effect
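Luciferase read-out (15 sec integration) after a 15 min room-temperature substrate step quantifies HCVcc-Cre infection. Cells, 1,000 per well, had compound added 4 h post-plating, then virus at ~0.5 moi, and were cultured 44 h.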
Lassa entry inh: Lassa virus entry inhibition. 300,000 compounds, 1.2% hits. Lassa virus pseudotype entry inhibition, cell reporter. Potency, µM (doses to about 37.9 µM), without a hit: at the highest dose activity change, negative = inhibition, usual class: inhibitors. AID 540256; calls by dose curve; tested in HEK293 cells; also: potency is read from the fitted curve at half-maximal effect; nearly all actives have a fitted effect of over 50% in size
HCMV inh: inhibitors of human cytomegalovirus; HFF cells, HCMV-luciferase reporter, 72 h; active compounds read low; activity change, negative = inhibition, % at 57.5 µM; 410,000 compounds, 4.5% hits; AID 1259415; in the data active = activity change below about -60%; inconclusive = no clear call, values can overlap the other calls; inactive = above about -39%
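Human foreskin fibroblasts infected with luciferase-reporter HCMV at MOI 1 PFU/cell, compounds at two doses. Luciferase measured 72 h post infection; normalized to buffer-only basal and Salinomycin (10uM) controls.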
* marks the source's active call; other numbers are inactive results; i = inactive; ? = inconclusive; nt = no result shown; ! = repeats disagree; [ ] = remark or other dose. % is scaled to controls: 0 for no effect and ±100 for the full control effect.

SMILES	MARV entry inh	VACV Venus inh	VACV mCherry inh	HCV inh	Lassa entry inh	HCMV inh
Cc1ccc(CNC(=O)CN2Cc3ccccc3C2=O)cc1	nt	-6%	-4%	nt	12%[46.1 µM]	24
CC(C)CCNC(=O)Cn1c(SCc2cccc(F)c2)nc2ccncc21	nt	-17%	i	nt	nt	nt
CCOc1cc(CNCc2cccs2)cc(Br)c1OCC	?	?	nt	?	?	-27
CN(C(=O)COC(=O)c1ccccc1OCC(=O)Nc1ccc(Br)cc1)c1ccccc1	nt	-14%	-1%	nt	nt	nt
CC(C)(C)CC(C)(C)N=C1Nc2ccc([N+](=O)[O-])cc2N[C@]12C[C@H]1CCCC(=O)N3CC[C@@H](C2)[C@@H]13	nt	-9%	i	nt	nt	nt
Cc1ccccc1-n1nc(C)c2cc(C(=O)N3CCN(S(=O)(=O)c4ccc(F)cc4)CC3)sc21	21µM*!	nt	nt	?	?	-22
CCOC(=O)CC1(NC(=O)c2cc(COc3cccc(OC)c3)on2)CCCCC1	nt	nt	nt	10µM*	nt	-35
O=C(Nc1ccc(Cl)cc1)N1CCC(c2nc(-c3ccc(F)cc3)no2)CC1	-29%	nt	nt	?	-27%	-91*
O=C(Nc1ccccc1Sc1ccccc1)c1cnn2c1NC(=C1CC1)C=C2C(F)(F)F	nt	-13%	-19%	nt	nt	nt
O=C(c1ccccc1)c1ccc(OCCCCN2CCCCC2)cc1	?	?	-27%	-42%	-19%	-8
CCOC(=O)c1cnc(-n2nc(C)cc2C)nc1Nc1ccc(N(C)C)cc1	?	nt	nt	?	7.3µM*	-5
O=c1c2ccccc2nc2n1C(CSc1ccc(F)cc1)CS2 (centres undefined)	?	-2%	i	17%	5%[46.1 µM]	-35
CC(=O)OC1(C(C)=O)CCC2C3CC(C(F)(F)F)C4=CC(=O)CCC4(C)C3CCC21C (centres undefined)	8.9µM*	-11%	?	?	?	-29
C=C(C)CNC(=S)NN=C1c2ccccc2-c2ccccc21	?	-7%	-11%	11µM*	?	nt
N#CCc1ccc(NS(=O)(=O)c2ccc(C3CCCCC3)cc2)cc1	?	-16%	i	?	0%	-64*
COc1ccc(CC(=O)NO)cc1OC	nt	-14%	-1%	nt	nt	nt
CC(CNc1ccccc1O)C(=O)O (centres undefined)	3%	89µM*	4.5µM*	-6%	-4%	?
CCN(CC)CCN(C(=O)c1c(F)cccc1F)c1nc2cc(C)cc(C)c2s1	nt	nt	nt	10µM*	nt	-22
Cc1ccc(-n2nc(CO)c(C(=O)NCc3ccccn3)n2)cc1	6%[46.1 µM]	-4%	-4%	nt	-11%[46.1 µM]	46
COC(=O)c1cc2oc(C)cc2n1Cc1ccc(Br)cc1F	2%[46.1 µM]	-13%	-18%	nt	nt	36
COc1ccc(C(=O)OCC(=O)NC2CCCC2)cc1OC	-19%[46.1 µM]	-11%	i	5%	13%[46.1 µM]	-10
CN1CCN(C(=O)Cn2ncc3c4ccccc4n(Cc4ccc(Cl)cc4)c3c2=O)CC1	?	-14%	-12%	nt	-2%[46.1 µM]	-32
Cc1cccc(NC(=O)Cn2c(=O)n(CC3CCC(C(=O)NCCc4ccccc4)CC3)c(=O)c3ccccc32)c1C (centres undefined)	-25%[46.1 µM]	7%	-4%	nt	13%[46.1 µM]	-8
CCOc1ccccc1NC(=O)CSc1n[nH]c(=O)n1-c1ccccc1	nt	nt	nt	?	nt	19
COc1cc(/C=N\NC(=O)c2ccc(Cn3nc([N+](=O)[O-])c(Cl)c3C)o2)ccc1O	8%[46.1 µM]	18µM*	nt	-24%	-1%	54
CCN(CC)C(=O)c1nn(-c2ccccc2)c2c1C1CCC2(C)C1(C)C (centres undefined)	?	-11%	-4%	13µM*	?	-95*
O=C1C=C(Nc2cccc3cccnc23)c2ccccc2C1=O	?	5%	?	?	0%[46.1 µM]	-75*
CCc1ccc(CNC(=O)C2CCCN(c3nnc(C)c4c(C)n(-c5ccccc5)nc34)C2)cc1 (centres undefined)	nt	-18%	-26%	1%	-24%[46.1 µM]	-108*
Cc1cccc(N2C(=O)/C(=C/c3ccc(N4CCN(C)CC4)o3)C(=O)NC2=S)c1C	-15%	33%	-10%	10%	-12%	-64*
CCOc1ccccc1NC(=O)c1ccc(NC(=O)C2CCCO2)cc1 (centres undefined)	3%[46.1 µM]	6%	-4%	11µM*	nt	?

Bioassay records (PubChem BioAssay)
